# Experimental data published in publication PMC5540273 (PLoS ONE, 2017).
# “And” between values parts separate entries of the source, which are not always exact repeats. Equal values may be shown once. Read-outs that look alike come from different tables or passages of the source.
# Key:
# PIM1 = conditions: n = 1
# PIM2 = conditions: concentration: 1 μM, replicates: in singlicate; n = 1
# PIM3 = conditions: n = 1
# PIP5K1A = conditions: concentration: 1 μM, replicates: in singlicate; n = 1
# PIP5K1C = conditions: n = 1
# PIP5K2B = conditions: n = 1
# PIP5K2C = system: T1, PIP5K2C; conditions: n = 1
# T1 construct: gene PIP4K2C
# PKAC-alpha = system: T2, PKAC-alpha; conditions: n = 1
# T2 construct: gene PRKACA
# PKAC-beta = system: T3, PKAC-beta; conditions: n = 1
# T3 construct: gene PRKACB
# PKMYT1 = conditions: n = 1
# PKN1 = conditions: n = 1
# PKN2 = conditions: concentration: 1 μM, replicates: in singlicate; n = 1
# PLK1 = conditions: n = 1
# PLK2 = conditions: concentration: 1 μM, replicates: in singlicate; n = 1
# PLK3 = conditions: concentration: 1 μM, replicates: in singlicate; n = 1
# PLK4 = conditions: n = 1
# PRKCD = conditions: concentration: 1 μM, replicates: in singlicate; n = 1
# PRKCE = conditions: n = 1
# PRKCH = conditions: n = 1
# PRKCI = conditions: n = 1
# [1] = concentration: 1 μM, replicates: in singlicate
# [2] = concentration: 1 μM,replicates: in singlicate, 1 µM
# 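Further: KINOMEscan kinase panel screen.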
smiles,measurement,setting,value
COc1ccc(CNC(=O)NC2CCN(c3ccnc(Nc4cc(OC)c(OC)c(OC)c4)n3)C2)cc1 (stereo not drawn) [GSK1379748],%Inh,PIM1; [1],7%
same,%Inh,PIM2,0%
same,%Inh,PIM3; [1],0%
same,%Inh,PIP5K1A,36%
same,%Inh,PIP5K1C; [1],73%
same,%Inh,PIP5K2B; [1],7%
same,%Inh,PIP5K2C; [1],87%
same,%Inh,PKAC-alpha; [1],0%
same,%Inh,PKAC-beta; [1],0%
same,%Inh,PKMYT1; [1],3%
same,%Inh,PKN1; [1],0%
same,%Inh,PKN2,0%
same,%Inh,PLK1; [1],0%
same,%Inh,PLK2,0%
same,%Inh,PLK3,0%
same,%Inh,PLK4; [1],19%
same,%Inh,PRKCD,0%
same,%Inh,PRKCE; [1],14%
same,%Inh,PRKCH; [1],0%
same,%Inh,PRKCI; [1],30%
Cl.NC(=O)c1cccc(Nc2nccc(Nc3ccc(Oc4cccc(Cl)c4)c(Cl)c3)n2)c1 [GW659008],%Inh,PIM1; [1],15%
same,%Inh,PIM2,0%
same,%Inh,PIM3; [1],1%
same,%Inh,PIP5K1A,15%
same,%Inh,PIP5K1C; [1],45%
same,%Inh,PIP5K2B; [1],32%
same,%Inh,PIP5K2C; [1],60%
same,%Inh,PKAC-alpha; [1],0%
same,%Inh,PKAC-beta; [1],0%
same,%Inh,PKMYT1; [1],0%
same,%Inh,PKN1; [1],0%
same,%Inh,PKN2,0%
same,%Inh,PLK1; [1],5%
same,%Inh,PLK2,0%
same,%Inh,PLK3,0%
same,%Inh,PLK4; [1],0%
same,%Inh,PRKCD,27%
same,%Inh,PRKCE; [1],27%
same,%Inh,PRKCH; [1],10%
same,%Inh,PRKCI; [1],10%
Cn1ccc2ncnc(Oc3ccc(Nc4nc5ccccc5[nH]4)cc3)c21,%Inh,PIM1; [1],0%
same,%Inh,PIM2,0%
same,%Inh,PIM3; [1],0%
same,%Inh,PIP5K1A,0%
same,%Inh,PIP5K1C; [1],25%
same,%Inh,PIP5K2B; [1],26%
same,%Inh,PIP5K2C; [1],16%
same,%Inh,PKAC-alpha; [1],3%
same,%Inh,PKAC-beta; [1],0%
same,%Inh,PKMYT1; [1],18%
same,%Inh,PKN1; [1],0%
same,%Inh,PKN2,0%
same,%Inh,PLK1; [1],0%
same,%Inh,PLK2,0%
same,%Inh,PLK3,0%
same,%Inh,PLK4; [1],62%
same,%Inh,PRKCD,12%
same,%Inh,PRKCE; [1],0%
same,%Inh,PRKCH; [1],13%
same,%Inh,PRKCI; [1],0%
Cc1cc(NCC(c2ccccc2)c2ccccc2)nc(NCc2ccc(C(F)(F)F)cc2)n1 [GW497681],%Inh,PIM1; [1],12%
same,%Inh,PIM2,0%
same,%Inh,PIM3; [1],0%
same,%Inh,PIP5K1A,0%
same,%Inh,PIP5K1C; [1],53%
same,%Inh,PIP5K2B; [1],8%
same,%Inh,PIP5K2C; [1],0%
same,%Inh,PKAC-alpha; [1],0%
same,%Inh,PKAC-beta; [1],0%
same,%Inh,PKMYT1; [1],0%
same,%Inh,PKN1; [1],0%
same,%Inh,PKN2,0%
same,%Inh,PLK1; [1],0%
same,%Inh,PLK2,0%
same,%Inh,PLK3,0%
same,%Inh,PLK4; [1],3%
same,%Inh,PRKCD,0%
same,%Inh,PRKCE; [1],0%
same,%Inh,PRKCH; [1],0%
same,%Inh,PRKCI; [1],2%
O=C(Nc1n[nH]c2nc(-c3nccs3)c(Br)cc12)C1CCCC1 [SB-742609],%Inh,PIM1; [1],0%
same,%Inh,PIM2,0%
same,%Inh,PIM3; [1],0%
same,%Inh,PIP5K1A,0%
same,%Inh,PIP5K1C; [1],36%
same,%Inh,PIP5K2B; [1],0%
same,%Inh,PIP5K2C; [1],0%
same,%Inh,PKAC-alpha; [1],0%
same,%Inh,PKAC-beta; [1],0%
same,%Inh,PKMYT1; [1],14%
same,%Inh,PKN1; [1],0%
same,%Inh,PKN2,0%
same,%Inh,PLK1; [1],0%
same,%Inh,PLK2,0%
same,%Inh,PLK3,0%
same,%Inh,PLK4; [1],0%
same,%Inh,PRKCD,5%
same,%Inh,PRKCE; [1],0%
same,%Inh,PRKCH; [1],2%
same,%Inh,PRKCI; [1],12%
CSc1nn2c(=O)cc(N3CCOCC3)nc2n1Cc1cccc(C(F)(F)F)c1C [GSK2363608],%Inh,PIM1; [2],0% and 34%
same,%Inh,PIM2,0%
same,%Inh,PIM3; [2],0% and 27%
same,%Inh,PIP5K1A,0%
same,%Inh,PIP5K1C; [2],30% and 0%
same,%Inh,PIP5K2B; [2],1% and 4%
same,%Inh,PIP5K2C; [2],6% and 8%
same,%Inh,PKAC-alpha; [2],50% and 0%
same,%Inh,PKAC-beta; [2],64% and 0%
same,%Inh,PKMYT1; [2],13% and 19%
same,%Inh,PKN1; [2],14% and 0%
same,%Inh,PKN2,0%
same,%Inh,PLK1; [2],25% and 8%
same,%Inh,PLK2,0%
same,%Inh,PLK3,0%
same,%Inh,PLK4; [2],11% and 0%
same,%Inh,PRKCD,0%
same,%Inh,PRKCE; [2],18% and 0%
same,%Inh,PRKCH; [2],20% and 0%
same,%Inh,PRKCI; [2],13% and 18%
